The source of these data is PubChem BioAssay AID1508601 (ICCB-Longwood Screening Facility, Harvard Medical School, 2020).

Molecules are shown by their SMILES. “And” between values parts separate entries of the source, which are not always exact repeats. Equal values may be shown once. Hit rate of the full screen: of about 5,700 compounds, about 85 (1%) were called active. No stated cut-off is given here; in the data, active means p53-positive nuclei above about 36% (passing the limit was not always enough); inactive means the rest. The list comes from a sample in which actives are over-represented; it also holds similar structures and randomly drawn compounds.

Assay [1] can be described thus: p53 stabilisation in HPV-positive human cells, imaging, p53-positive nuclei imaging, 24 h, 48 h (AID 1508601). The conditions noted are these: 24/48 h.
Assay [2] has as its target Cellular tumor antigen p53 (Homo sapiens) (UniProt P04637). The description is as above. The conditions noted are these: 24/48 h, stronger effect = higher value.
Where [3] appears, read: measured here: cell number at 24 h, Library stock concentration: 3.33 mM.
Where [4] appears, read: measured here: cell number at 48 h, Library stock concentration: 3.33 mM.
Where [5] appears, read: Library stock concentration: 3.33 mM.
Setting [6] is: measured here: p53 positive nuclei at 24 h, Library stock concentration: 3.33 mM.
Where [7] appears, read: measured here: cell number at 24 h, concentration not given here.
Where [8] appears, read: measured here: cell number at 48 h, concentration not given here.
Where [9] appears, read: measured here: p53 positive nuclei at 24 h, concentration not given here.
[10] abbreviates: measured here: cell number at 24 h, Library stock concentration: 80 uM.
Setting [11] is: measured here: cell number at 24 h, Library stock concentration: 400 uM.
Where [12] appears, read: measured here: cell number at 24 h, Library stock concentration: 2 mM.
The mark [13] stands for this setting: measured here: cell number at 24 h, Library stock concentration: 10 mM.
Setting [14] is: measured here: cell number at 48 h, Library stock concentration: 80 uM.
Setting [15] is: measured here: cell number at 48 h, Library stock concentration: 400 uM.
The mark [16] stands for this setting: measured here: cell number at 48 h, Library stock concentration: 2 mM.
[17] abbreviates: measured here: cell number at 48 h, Library stock concentration: 10 mM.
Where [18] appears, read: Library stock concentration: 80 uM.
Where [19] appears, read: Library stock concentration: 400 uM.
Where [20] appears, read: Library stock concentration: 2 mM.
Where [21] appears, read: Library stock concentration: 10 mM.
Where [22] appears, read: measured here: p53 positive nuclei at 24 h, Library stock concentration: 80 uM.
[23] abbreviates: measured here: p53 positive nuclei at 24 h, Library stock concentration: 400 uM.
Where [24] appears, read: measured here: p53 positive nuclei at 24 h, Library stock concentration: 2 mM.
Setting [25] is: measured here: p53 positive nuclei at 24 h, Library stock concentration: 10 mM.

Sequence of Cellular tumor antigen p53 (Homo sapiens) (P04637 whole entry, looked up): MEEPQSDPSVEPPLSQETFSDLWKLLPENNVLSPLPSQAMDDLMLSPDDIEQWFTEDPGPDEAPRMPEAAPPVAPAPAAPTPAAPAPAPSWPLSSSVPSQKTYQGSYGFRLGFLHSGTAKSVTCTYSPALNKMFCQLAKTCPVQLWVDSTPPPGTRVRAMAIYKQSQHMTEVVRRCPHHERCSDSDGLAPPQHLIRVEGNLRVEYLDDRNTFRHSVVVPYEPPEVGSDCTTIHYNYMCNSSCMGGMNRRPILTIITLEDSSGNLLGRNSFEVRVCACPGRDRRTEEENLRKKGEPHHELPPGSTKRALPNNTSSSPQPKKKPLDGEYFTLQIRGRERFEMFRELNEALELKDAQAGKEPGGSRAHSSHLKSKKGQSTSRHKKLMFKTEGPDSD

For `CCc1cc2c(cc1CC)CC(NCC(O)c1ccc(O)c3[nH]c(=O)ccc13)C2` (configuration not stated), the nuclei count, normalised in assay [1] (setting [3]) was determined as 112%; in assay [1] (setting [4]) it was 110%. In addition, the p53-positive nuclei, normalised in assay [2] (setting [5]) was -0.298% (inactive); in assay [2] (setting [6]), -0.54%.

As for `CCCCC[C@H](O)/C=C/[C@H]1[C@H](O)CC(=O)[C@@H]1C/C=C\CCCC(=O)OC`, the nuclei count, normalised in assay [1] (setting [7]) was found to be 111%; in assay [1] (setting [8]), 106%. Also, the p53-positive nuclei, normalised in assay [2] (concentration not given here) is -0.0657% (inactive); in assay [2] (setting [9]), 0.249%.

For `CCC(CC)(NC(=O)C(C)C)C(=O)NC(CCCN=C(N)N)C(=O)NC1(C(=O)NC(c2ccc(F)cc2)c2ccc(F)cc2)CCCC1` (configuration not stated), the nuclei count, normalised in assay [1] (setting [3]) worked out at 107%; in assay [1] (setting [4]), 102%. Further, the p53-positive nuclei, normalised is -0.0557% (inactive) in assay [2] (setting [5]) and -0.115% in assay [2] (setting [6]).

In the case of `c1ccc(-c2nc3c(cnn3C3CCCCC3)[nH]2)c(Cn2cccn2)c1`, the nuclei count, normalised in assay [1] (setting [7]) was found to be 106%; in assay [1] (setting [8]) it was 110%. The p53-positive nuclei, normalised in assay [2] (concentration not given here) is -0.0852% (inactive); in assay [2] (setting [9]), 0.144%.

Turning to `CN(C)c1ccc(C(=O)NCCCCCCC(=O)NO)cc1`, the nuclei count, normalised in assay [1] (setting [3]) is 54.1%; in assay [1] (setting [7]), 116%; in assay [1] (setting [4]) it was 44.8%; in assay [1] (setting [8]), 100%. Moreover, the p53-positive nuclei, normalised in assay [2] (setting [5]) is 25% (inactive); in assay [2] (concentration not given here), 0.296% (inactive); in assay [2] (setting [6]), 45%; in assay [2] (setting [9]) it was 0.159%.

`CN(C)c1ccc(C(=O)NCCCCCC(=O)NO)cc1`: the values for the nuclei count, normalised in assay [1] (setting [7]) and in assay [1] (setting [8]) were 110% and 106%, respectively. In addition, the p53-positive nuclei, normalised in assay [2] (concentration not given here) is 0.149% (inactive); in assay [2] (setting [9]), 0.257%.

For `CC(C=CC(=O)NO)=CC(C)C(=O)c1ccc(N(C)C)cc1` (configuration not stated), the nuclei count, normalised amounted to 35.3% in assay [1] (setting [3]) and 21.2% in assay [1] (setting [4]). For the same compound, the p53-positive nuclei, normalised in assay [2] (setting [5]) was 88.9% (active); in assay [2] (setting [6]), 74.9%.

For `CC(/C=C/C(=O)NO)=C\[C@@H](C)C(=O)c1ccc(N(C)C)cc1`, the nuclei count, normalised in assay [1] (setting [7]) is 53.4%; in assay [1] (setting [8]), 27.6%. In addition, the p53-positive nuclei, normalised in assay [2] (concentration not given here) is 55.3% (active); in assay [2] (setting [9]) it was 61.3%.

Consider `COC(=O)c1c(NC(=O)CC2SC(=N)NC2=O)sc(C)c1C` (configuration not stated), for which the nuclei count, normalised came out at 98.4% in assay [1] (setting [10]); 104% in assay [1] (setting [11]); 101% in assay [1] (setting [12]); 101% in assay [1] (setting [13]); 108% in assay [1] (setting [14]); 108% in assay [1] (setting [15]). Besides, the nuclei count, normalised in assay [1] (setting [16]) was 106%; in assay [1] (setting [17]), 99.8%. The p53-positive nuclei, normalised is -0.137% (inactive) in assay [2] (setting [18]); -0.126% (inactive) in assay [2] (setting [19]); -0.195% (inactive) in assay [2] (setting [20]); -0.114% (inactive) in assay [2] (setting [21]); -0.000422% in assay [2] (setting [22]); -0.116% in assay [2] (setting [23]). Besides, the p53-positive nuclei, normalised is -0.00728% in assay [2] (setting [24]) and -0.004% in assay [2] (setting [25]).

For `C[C@]1(C(=O)Nc2ccc(F)nc2)CCCN1c1nc(Nc2cc(C3CC3)[nH]n2)c2cccn2n1`, the figures for the nuclei count, normalised in assay [1] (setting [3]) and in assay [1] (setting [4]) were 46.1% and 30.3%, respectively. The p53-positive nuclei, normalised in assay [2] (setting [5]) is -0.488% (inactive); in assay [2] (setting [6]) it was -0.0691%.

Take `C=CC(=O)Nc1cccc(Oc2nc(Nc3ccc(N4CCN(C)CC4)cc3)ncc2Cl)c1`: the results for the nuclei count, normalised in assay [1] (setting [3]) and in assay [1] (setting [4]) were 64.1% and 64.3%, respectively. In addition, the p53-positive nuclei, normalised in assay [2] (setting [5]) was -0.197% (inactive); in assay [2] (setting [6]), -0.375%.

Consider `CN1CCN(c2ccc(Nc3c4ccccc4nc4ccccc34)cc2)CC1`, for which the nuclei count, normalised in assay [1] (measured here: cell number at 24 h, Library stock concentration: 46 uM) is 95.9%; in assay [1] (setting [10]), 110%; in assay [1] (measured here: cell number at 24 h, Library stock concentration: 278 uM) it was 90.1%; in assay [1] (setting [11]) it was 95.8%; in assay [1] (measured here: cell number at 24 h, Library stock concentration: 1.67 mM) it was 79.3%; in assay [1] (setting [12]), 52.3%. Also, the nuclei count, normalised in assay [1] (setting [13]) is 32.6% and 36.6%; in assay [1] (measured here: cell number at 48 h, Library stock concentration: 46 uM), 96.2%; in assay [1] (setting [14]) it was 109%; in assay [1] (measured here: cell number at 48 h, Library stock concentration: 278 uM), 93.5%; in assay [1] (setting [15]), 103%; in assay [1] (measured here: cell number at 48 h, Library stock concentration: 1.67 mM), 81%. For the same compound, the nuclei count, normalised in assay [1] (setting [16]) was 48.7%; in assay [1] (setting [17]), 18.8% and 22%. The p53-positive nuclei, normalised in assay [2] (Library stock concentration: 46 uM) is -0.136% (inactive); in assay [2] (setting [18]) it was -0.131% (inactive); in assay [2] (Library stock concentration: 278 uM), -0.255% (inactive); in assay [2] (setting [19]) it was -0.231% (inactive); in assay [2] (Library stock concentration: 1.67 mM), -0.00204% (inactive); in assay [2] (setting [20]), 5.16% (inactive). In addition, the p53-positive nuclei, normalised is 53.2% (active) and 55.4% (active) in assay [2] (setting [21]); -0.145% in assay [2] (measured here: p53 positive nuclei at 24 h, Library stock concentration: 46 uM); -0.0662% in assay [2] (setting [22]); -0.137% in assay [2] (measured here: p53 positive nuclei at 24 h, Library stock concentration: 278 uM); -0.059% in assay [2] (setting [23]); 0.126% in assay [2] (measured here: p53 positive nuclei at 24 h, Library stock concentration: 1.67 mM). The p53-positive nuclei, normalised in assay [2] (setting [24]) was 13.1%; in assay [2] (setting [25]), 88.3% and 79.2%.

Regarding `CNC(=O)c1nn(C)c2c1C(C)(C)Cc1cnc(Nc3ccc(N4CCN(C)CC4)cc3)nc1-2`, the figures for the nuclei count, normalised in assay [1] (setting [3]) and in assay [1] (setting [4]) were 62.7% and 44%, respectively. In addition, the figures for the p53-positive nuclei, normalised in assay [2] (setting [5]) and in assay [2] (setting [6]) were 0.155% (inactive) and 0.144%, respectively.
